Each structure is given as a SMILES string.

The assay has as its target AMP-activated protein kinase, AMPK (Homo sapiens) (UniProt P54646+O43741+P54619+Q9UGJ0+Q9Y478+Q13131+Q9UGI9). Briefly: AMP-dependent Kinase enzyme assay. An in vitro enzyme assay that detects ADP turnover that is directly proportional to AMPK activity. This uses naive AMPK that is activated during the assay with MK-8722. Format: functional. On the set-up: scale not given: direction of the effect not stated beside the values. Particulars: 30 µM.
`CCCc1cc(=O)[nH]c(-n2nc(-c3cccs3)cc2N)n1`: the Percent Effect was -6.1%.
Turning to `CN(CC(O)C(F)(F)F)C(=O)Nc1cccc(Cn2cccn2)c1` (stereo not given), the Percent Effect is -3.22%.
Consider `CN(C)c1ccc(C(=O)Nc2ccn(CCc3ccncc3)n2)cc1`, for which the Percent Effect came to 10.3%.
As for `CCCc1noc(C[S+]([O-])CC(=O)NCc2ccccc2)n1` (stereo not given), the Percent Effect is -0.224%.
For `Cc1ccc(C(=O)NC2CCN(C)CC2)cc1N(C)S(C)(=O)=O`, the Percent Effect was -1.82%.
For `CCN(CC)C(=O)CS(=O)(=O)c1cc(OC)c(OC)cc1C`, the Percent Effect is 3.6%.
As for `CN(C)c1ccc(C(=O)N(Cc2ccncc2)CC2CCCO2)nn1` (stereo not given), the figure is -3.6%.
For the compound `NC(=O)c1csc(N2C[C@@H](CN3CCOCC3)[C@@H](CO)C2)n1`, the Percent Effect came out at 3.19%.
`COc1ccccc1NC(=O)c1cnc(C2CCN(C(C)=O)C2)nc1C` (stereo not given): the Percent Effect amounted to 5.26%.
Regarding `CSc1ccc(NC(=O)Cn2cc(NC(C)=O)cn2)cc1`, the Percent Effect was -11.9%.
In the case of `CCc1nnc(CNC(=O)CCC2CCCN(C)C2)s1` (stereo not given), the Percent Effect was -1.32%.
For the compound `Cc1nn(C)cc1C(=O)N1CCC(C(=O)c2nc3ccccc3s2)CC1`, the Percent Effect came out at 20.7%.
On to `CC(CO)NS(=O)(=O)c1cccc(C(C)C)c1` (stereo not given), for which the Percent Effect is -0.593%.
For `COCc1cc(NCCCSc2nnc(C)s2)ncn1`, the Percent Effect is 8.32%.
The figure for `O=C(c1nnn(-c2ccccc2)n1)N(CCO)CCO` is 0.534%; for `Cc1cc(=O)[nH]c(=O)n1Cc1ccccc1` it is 1.77%; for `O=C(CCC1CCCO1)NCCCO` (stereo not given) it is -4.81%.
On to `Fc1ccc(COCC2CCN(Cc3ccccn3)CC2)cc1`, for which the Percent Effect stood at 1.48%.
As to `CCc1oc(C(=O)NCCSc2ncn[nH]2)cc1CN1CCCC1`, the Percent Effect came out at 1.9%.
In the case of `Cc1cc(Oc2ccc(NC(=O)C3CC3)cc2)cc(C2CCNCC2)n1`, the Percent Effect is -9.8%.
Consider `CC(C)CNC(=O)c1sccc1-n1cnnn1`, for which the Percent Effect was 10.8%.
On to `Cc1cc(C)cc(NCCC(=O)NCc2cccnc2N(C)C)c1`, for which the Percent Effect was -2.62%.
The figure for `CN1CCCN(c2ccc(F)cc2CNC(=O)c2ccsc2)CC1` is 5.4%; for `Cc1n[nH]c(C)c1CCNC(=O)Nc1ccc2c(c1)COC2` it is 11.6%; for `CC(C)C(NC(=O)C1CC1)c1cc(O)nc(-c2cccnc2)n1` (stereo not given) it is 6.3%.
Consider `NC(=O)CC1CCN(c2cncc(OCc3ccccc3)n2)CC1`, for which the Percent Effect came to 20.6%.
On to `Cc1n[nH]c(C)c1NC(=O)NCc1ccccn1`, for which the Percent Effect was -10.3%.
As for `Cc1cc(C)n(CCN(C)c2ccc(-c3nc(C4CC4)no3)cn2)n1`, the figure is 5.62%.
Take `COCCN1CCN(C(=O)C(c2cccc(F)c2)N(C)C)CC1` (stereo not given): the Percent Effect is -5.71%.
Regarding `CCN(Cc1ccncc1)C1CCN(c2ccccc2)C1=O` (stereo not given), the Percent Effect was -7.01%.
Take `CC(C)COc1cncc(N2CCCN(CC(F)(F)F)CC2)n1`: the Percent Effect is 3.81%.
For the compound `Cc1cc(-c2cc3nc(C)c(C)c(NCC4COCCO4)n3n2)no1` (stereo not given), the Percent Effect was 17.6%.
Consider `COc1ccccc1NC(=O)CCNC(=O)c1ccoc1`, for which the Percent Effect was -6.87%.
As for `COc1ccc(-c2cc(C3CC3)c(C#N)c(N)n2)cc1F`, the figure is 9.02%; as for `O=C(c1cnco1)N1CCC(Cc2cccc3ncccc23)CC1`, 5.42%.
The figure for `O=C(c1ccc(=O)[nH]c1)N1CCC(Oc2cccc(C(F)(F)F)c2)CC1` is -3.39%; for `COc1cccc(NC(=O)CN(C(C)C)C2CC2)c1` it is -0.663%.
As for `Cc1ccnc(NC(=O)c2ccc(Br)o2)c1`, the figure is 5.24%.
With `Cc1cc(N2CCC3(CCCN(CCO)C3=O)C2)nc2cc(Cl)ccc12` (stereo not given), the Percent Effect was found to be 10%.
As for `CC(C)n1nccc1CN1Cc2nccn2CC1c1ccccc1` (stereo not given), the figure is -2.65%.
